From the supplement of paper PMC8728848
About 410 targets per protein were measured; listed, in parts, are those with the strongest signals and a random draw of the rest.

Legend:
Assay in all cases: glycan array binding signal (z-score within array); higher = stronger binding
Settings in all cases: glycan notation: IUPAC condensed, linker removed
[1] = molecular target: Gal(b1-4)GlcNAc(b1-3)Gal(b1-4)GlcNAc(b1-3)Gal(b1-4)GlcNAc(b1-3)Gal(b1-4)GlcNAc(b1-2)Man(a1-3)[Gal(b1-4)GlcNAc(b1-3)Gal(b1-4)GlcNAc(b1-3)Gal(b1-4)GlcNAc(b1-3)Gal(b1-4)GlcNAc(b1-2)Man(a1-6)]Man(b1-4)GlcNAc(b1-4)[Fuc(a1-6)]GlcNAc
Procedure, shortened: (§1)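 Glycan array binding is given as a within-array Z-score, which can be read as non-binding when negative. The arrays, 3228 of them, came from the Consortium for Functional Glycomics database and were retained only where the protein sequence was available. Z-scores were averaged across arrays of the same protein sequence at different concentrations or buffers and across linkers.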

[2] = molecular target: Gal(b1-4)GlcNAc(b1-3)Gal(b1-4)GlcNAc(b1-3)Gal(b1-4)GlcNAc(b1-3)Gal(b1-4)GlcNAc(b1-2)[Gal(b1-4)GlcNAc(b1-3)Gal(b1-4)GlcNAc(b1-3)Gal(b1-4)GlcNAc(b1-3)Gal(b1-4)GlcNAc(b1-6)]Man(a1-6)[Gal(b1-4)GlcNAc(b1-3)Gal(b1-4)GlcNAc(b1-3)Gal(b1-4)GlcNAc(b1-3)Gal(b1-4)GlcNAc(b1-2)Man(a1-3)]Man(b1-4)GlcNAc(b1-4)[Fuc(a1-6)]GlcNAc
Procedure, shortened: as §1

[3] = molecular target: Gal(b1-4)GlcNAc(b1-3)Gal(b1-4)GlcNAc(b1-3)Gal(b1-4)GlcNAc(b1-3)Gal(b1-4)GlcNAc(b1-3)Gal(b1-4)GlcNAc(b1-2)[Gal(b1-4)GlcNAc(b1-3)Gal(b1-4)GlcNAc(b1-3)Gal(b1-4)GlcNAc(b1-3)Gal(b1-4)GlcNAc(b1-3)Gal(b1-4)GlcNAc(b1-6)]Man(a1-6)[Gal(b1-4)GlcNAc(b1-3)Gal(b1-4)GlcNAc(b1-3)Gal(b1-4)GlcNAc(b1-3)Gal(b1-4)GlcNAc(b1-3)Gal(b1-4)GlcNAc(b1-2)Man(a1-3)]Man(b1-4)GlcNAc(b1-4)[Fuc(a1-6)]GlcNAc
Procedure, shortened: as §1

[4] = molecular target: Gal3S(b1-3)[Fuc(a1-4)]GlcNAc
Procedure, shortened: as §1

[5] = molecular target: Gal3S(b1-4)Glc
Procedure, shortened: as §1

[6] = molecular target: Gal3S(b1-4)[Fuc(a1-3)]GlcNAc6S
Procedure, shortened: as §1

[7] = molecular target: Gal6S(b1-4)Glc
Procedure, shortened: as §1

[8] = molecular target: GalNAc(a1-3)GalNAc
Procedure, shortened: as §1

[9] = molecular target: Glc(a1-4)Glc
Procedure, shortened: as §1

[10] = molecular target: GlcNAc(b1-2)Man(a1-3)[GlcNAc(b1-2)Man(a1-6)]Man(b1-4)GlcNAc(b1-4)GlcNAc
Procedure, shortened: as §1

[11] = molecular target: GlcNAc(b1-3)Gal(b1-3)GalNAc
Procedure, shortened: as §1

[12] = molecular target: GlcNAc(b1-3)Gal(b1-4)GlcNAc(b1-3)Gal(b1-4)GlcNAc(b1-3)Gal(b1-4)GlcNAc(b1-3)Gal(b1-4)GlcNAc(b1-2)Man(a1-3)[GlcNAc(b1-3)Gal(b1-4)GlcNAc(b1-3)Gal(b1-4)GlcNAc(b1-3)Gal(b1-4)GlcNAc(b1-3)Gal(b1-4)GlcNAc(b1-2)Man(a1-6)]Man(b1-4)GlcNAc(b1-4)[Fuc(a1-6)]GlcNAc
Procedure, shortened: as §1

[13] = molecular target: GlcNAc(b1-4)GlcNAc(b1-4)GlcNAc
Procedure, shortened: as §1

[14] = molecular target: Man(a1-2)Man(a1-3)[Man(a1-6)]Man(a1-6)[Man(a1-2)Man(a1-3)]Man(b1-4)GlcNAc(b1-4)GlcNAc
Procedure, shortened: as §1

[15] = molecular target: Man(a1-3)[Man(a1-6)]Man(a1-6)[Man(a1-3)]Man
Procedure, shortened: as §1

[16] = molecular target: Neu5Ac(a2-3)Gal(b1-4)GlcNAc(b1-3)Gal(b1-4)GlcNAc(b1-6)[Gal(b1-3)]GalNAc
Procedure, shortened: as §1

[17] = molecular target: Neu5Ac(a2-3)Gal(b1-4)[Fuc(a1-3)]GlcNAc
Procedure, shortened: as §1

[18] = molecular target: Neu5Ac(a2-3)Gal(b1-4)[Fuc(a1-3)]GlcNAc(b1-6)[Neu5Ac(a2-3)Gal(b1-3)]GalNAc
Procedure, shortened: as §1

[19] = molecular target: Neu5Ac(a2-6)Gal(b1-4)GlcNAc
Procedure, shortened: as §1

[20] = molecular target: Neu5Ac(a2-6)Gal(b1-4)GlcNAc(b1-2)Man(a1-3)[Neu5Ac(a2-6)Gal(b1-4)GlcNAc(b1-2)Man(a1-6)]Man(b1-4)GlcNAc(b1-4)[Fuc(a1-6)]GlcNAc
Procedure, shortened: as §1

[21] = molecular target: Neu5Ac(a2-6)Gal(b1-4)GlcNAc(b1-2)Man(a1-6)[Gal(b1-4)GlcNAc(b1-2)Man(a1-3)]Man(b1-4)GlcNAc(b1-4)GlcNAc
Procedure, shortened: as §1

[22] = molecular target: Neu5Ac(a2-6)Gal(b1-4)GlcNAc(b1-3)Gal(b1-4)GlcNAc
Procedure, shortened: as §1

[23] = molecular target: Neu5Ac(a2-6)GalNAc(b1-4)GlcNAc
Procedure, shortened: as §1

[24] = molecular target: Neu5Ac(a2-6)GlcNAc(b1-4)GlcNAc
Procedure, shortened: as §1

[25] = molecular target: Neu5Ac(a2-8)Neu5Ac(a2-8)Neu5Ac(a2-3)[GalNAc(b1-4)]Gal(b1-4)Glc
Procedure, shortened: as §1

[26] = molecular target: Neu5Ac(b2-6)Gal(b1-4)GlcNAc
Procedure, shortened: as §1

[27] = molecular target: Neu5Ac9Ac(a2-3)Gal(b1-3)GlcNAc
Procedure, shortened: as §1

[28] = molecular target: Neu5Ac9Ac(a2-3)Gal(b1-4)GlcNAc
Procedure, shortened: as §1

[29] = molecular target: Neu5Gc(a2-3)Gal(b1-3)[Fuc(a1-4)]GlcNAc
Procedure, shortened: as §1

[30] = molecular target: Neu5Gc(a2-6)GalNAc
Procedure, shortened: as §1

B1: rMpL (Macrolepiota procera) (protein)
chain: MSTQVSSGRTYKITNVIAGTVIDLSGEDNKSIIGYPYHSGKNQQWTFNWTGKAWTLRSASSGSYLGIEGTPAGGTRLVAVNDPFEWHIWRDEANENAFRIFVPFTNYNLDLSGYGDTTPGTPVQLWWTWEGLHQTWTIDRP
glycan array binding signal (z-score) [1]: 3.33
glycan array binding signal (z-score) [2]: 4.7
glycan array binding signal (z-score) [3]: 4.6
glycan array binding signal (z-score) [4]: -0.271
glycan array binding signal (z-score) [5]: -0.325
glycan array binding signal (z-score) [6]: -0.333
glycan array binding signal (z-score) [7]: -0.233
glycan array binding signal (z-score) [8]: -0.265
glycan array binding signal (z-score) [9]: -0.289
glycan array binding signal (z-score) [10]: -0.322
glycan array binding signal (z-score) [11]: -0.302
glycan array binding signal (z-score) [12]: -0.17
glycan array binding signal (z-score) [13]: -0.382
glycan array binding signal (z-score) [14]: -0.35
glycan array binding signal (z-score) [15]: -0.268
glycan array binding signal (z-score) [16]: -0.198
glycan array binding signal (z-score) [17]: -0.32
glycan array binding signal (z-score) [18]: -0.185
glycan array binding signal (z-score) [19]: -0.358
glycan array binding signal (z-score) [20]: -0.168
glycan array binding signal (z-score) [21]: 0.028
glycan array binding signal (z-score) [22]: -0.363
glycan array binding signal (z-score) [23]: -0.425
glycan array binding signal (z-score) [24]: -0.364
glycan array binding signal (z-score) [25]: -0.174
glycan array binding signal (z-score) [26]: -0.33
glycan array binding signal (z-score) [27]: -0.374
glycan array binding signal (z-score) [28]: 0.277
glycan array binding signal (z-score) [29]: -0.335
glycan array binding signal (z-score) [30]: -0.358
